# Experimental data published in PubChem BioAssay.
# Active and inactive are the calls of the source.
# Assay: E. coli DRC41 culture turbidity changes, primary screen, E. coli filamentation inducer project, strain DRC41, OD650, 48 h (AID 1152);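 further: E. coli MC1000 strain DRC41 lacking acrAB efflux pump and sulA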
# Details: E. coli DRC41 (acrAB sulA), higher = more signal, called active from +8 up or from −8 down
row,Compound,z-score
1,CC(C)Cc1ccc(CN2CC[C@@H](NC(=O)Nc3ccccc3)C2)cc1,-3.31 (inactive)
2,COC(=O)[C@@]1(Cc2ccc(F)cc2)[C@H]2c3cc(C(=O)N4CCCC4)n(CCN4CNCC4=O)c3C[C@H]2CN1C(=O)c1ccccc1,-1.59 (inactive)
3,COC(=O)[C@@]1(Cc2ccccc2)[C@@H]2C(=CC(=O)[C@H]2CC(=O)C(=O)N(C)C)CN1C(=O)c1ccccc1,0.174 (inactive)
4,C=CCC(OC(C)=O)[C@@H]1[C@@H](N(Cc2ccc(-c3ccccc3)cc2)C(=O)Cc2ccc(F)cc2)c2cc(OCCCO)ccc2N1C(=O)Cc1ccc(OC)cc1 (stereo not given in full),0.246 (inactive)
5,COc1ccc([Si](C)(C)[C@@H]2[C@@H](CCn3cc([C@H](O)c4ccccc4)nn3)O[C@]3(C(=O)N(Cc4ccc(N5CCC5=O)cc4)c4ccccc43)[C@H]2C)cc1,0.893 (inactive)
6,C=C(C)[C@@H]1CC=C(C(O)C2C=CC3C(=O)N(c4ccccc4)C(=O)C3N2Nc2ccccc2F)CC1 (stereo not given in full),-1.79 (inactive)
7,Cc1ccc(S[C@]2(C(=O)O)CC(=O)N(Cc3ccccc3Cl)[C@@H]2c2ccc(CO)cc2I)cc1,-0.754 (inactive)
8,O=C1C2C=CC(C(O)c3ccccc3)N(Nc3ccccc3F)C2C(=O)N1c1ccccc1 (stereo not given),0.0394 (inactive)
9,[N-]=[N+]=NCc1ccccc1[C@@H]1OC(c2ccc(OCCCO)cc2)=N[C@]1(CCS(=O)(=O)c1ccccc1)C(=O)NCC(O)CO (stereo not given in full),0.766 (inactive)
10,COC(=O)c1c(CC[C@@H](CO)NC(=O)N[C@H](Cn2cc(C3(O)CCCCC3)nn2)C(C)C)oc(C(C)=O)c1C(=O)OC,1.51 (inactive)
11,O=C1C2C=CC(C(O)c3ccc(F)cc3)N(n3cnnc3)C2C(=O)N1Cc1ccccc1 (stereo not given),-0.792 (inactive)
12,Cc1ccc(S[C@]2(C(=O)NCC(F)(F)F)CC(=O)N(Cc3ccccc3)[C@@H]2c2ccc(CO)cc2I)cc1,-0.764 (inactive)
13,C=C(/C(=C/C[C@H](OC(C)=O)c1ccccc1OCCO)c1cc(C(=O)OC)ccc1OC)C(C)C,0.483 (inactive)
14,CC(C)N1C(=O)C[C@@](C(=O)NCCCN(C)C)(c2ccc([N+](=O)[O-])cc2)[C@H]1c1ccc(CO)cc1,-0.898 (inactive)
15,COCCOC(=O)N1C(=O)[C@@]2(c3cc(C#Cc4ccc(OC)cc4)ccc31)[C@H](c1ccccc1OCCO)N1[C@H](c3ccccc3)[C@H](c3ccccc3)OC(=O)[C@H]1[C@@H]2C(=O)N1CCCCCCC1,2.97 (inactive)
16,O=C1NC(=O)C2C1C=CC(C(O)c1cccc3ccccc13)N2Nc1ccc(Cl)cc1Cl (stereo not given),-1.85 (inactive)
17,C=CCNC(=O)[C@H]1[C@@H]2C(=O)O[C@@H](c3ccccc3)[C@@H](c3ccccc3)N2[C@@H](c2ccc(O)cc2)[C@]12C(=O)Nc1ccc(C#CC3(O)CCCCCC3)cc12,-1.14 (inactive)
18,CCCC[C@@H]1C[C@H]1[C@@H](NC(=O)c1ccccc1)c1ccc(C(F)(F)F)cc1,-0.903 (inactive)

row,Compound,z-score
1,NC(=O)N1C(=O)C2C(C1=O)C1C=C(CCCO)C2C(c2cccs2)N1Cc1cccc(OC(F)(F)F)c1 (stereo not given),-0.19 (inactive)
2,CCCC[C@@H]1C[C@H]1[C@@H](NC(=O)c1cccs1)c1ccc(C(F)(F)F)cc1,-2.61 (inactive)
3,C=C(/C(=C/C[C@@H](OC(C)=O)c1cccc(OCCO)c1)c1cc(C(=O)OC)ccc1OC)C(C)C,0.546 (inactive)
4,CC(C)(C)OC(=O)CC[C@]1(C(=O)NCC(O)CO)N=C(c2ccc(OCCCO)cc2)O[C@H]1c1ccccc1 (stereo not given in full),1.79 (inactive)
5,CC(C)(C)N1CC=CC23O[C@@H]4C=CCCOC(=O)C4[C@H]2C(=O)N(CCO)[C@@H]3C1=O (stereo not given in full),0.209 (inactive)
6,COc1ccccc1CN1C(=O)c2ccccc2[C@](Cc2ccccc2I)(C(=O)NCC(F)(F)F)[C@@H]1c1ccc(CO)cc1,-0.566 (inactive)
7,CCOC(=O)C[C@H]1[C@H](OC(=O)c2ccccc2-c2ccccc2)[C@@H](NC(=O)C2CCCCC2)c2cc(OCCCO)ccc2N1C(=O)Cc1ccc(OC)cc1,-1.13 (inactive)
8,COC(=O)CCCCCCC(=O)Nc1ccc(NC(=O)CCCC[P+](c2ccccc2)(c2ccccc2)c2ccccc2)cc1,-12.4 (active)
9,CN1C(=O)C2C=CC(C(O)COCc3ccccc3)N(N(c3ccccc3)c3ccccc3)C2C1=O (stereo not given),-0.339 (inactive)
10,O=C1O[C@H](c2ccccc2)[C@H](c2ccccc2)N2[C@H]1[C@@H](C(=O)O)[C@]1(C(=O)Nc3ccc(C#CC4=CCCCC4)cc31)[C@H]2c1ccc(O)cc1,-1.14 (inactive)
11,CCOc1cc(C(O)C2C=CC3C(=O)N(c4ccccc4)C(=O)C3N2Nc2ccc(C#N)cc2)ccc1O (stereo not given),-1.17 (inactive)
12,Cc1cc(C)cc(N2C(=O)CSC2c2cccc([N+](=O)[O-])c2)c1 (stereo not given),0.421 (inactive)
13,COCCOC(=O)N1C(=O)[C@@]2(c3cc(C#CC4(O)CCCCCC4)ccc31)[C@H](c1ccc(O)cc1)N1[C@H](c3ccccc3)[C@H](c3ccccc3)OC(=O)[C@H]1[C@@H]2C(=O)NC[C@H](O)c1ccccc1,-0.686 (inactive)
14,C=CCN1C(=O)[C@@]2(CCS(=O)(=O)c3ccccc3)N=C(c3ccc(OCCCO)cc3)O[C@H]2c2ccccc21,-0.135 (inactive)
15,CCOC(=O)C[C@H]1[C@H](OC(=O)c2cc3ccccc3oc2=O)[C@@H](NC(=O)c2ccc(-c3ccccc3)cc2)c2cc(OCCCO)ccc2N1C(=O)c1ccccc1,1.27 (inactive)
16,CCCCO[C@H]1C[C@H]2C(I)=C[C@@H]1C(=O)[C@]21CO1,-1.55 (inactive)
17,[N-]=[N+]=NCc1ccccc1[C@H]1OC(c2ccc(OCCCO)cc2)=N[C@@]1(CCS(=O)(=O)c1ccccc1)C(=O)N1CCCCC1,-0.193 (inactive)
